Reference: PubChem BioAssay (NCI)
About 79,000 compounds went through this panel and 15% of them were active in at least one assay; those are over-represented in the sample as a whole. Activity calls are given as the source filed them. Rule as the data show it: active = growth inhibition above about 70%; inactive = the rest.

assay: NCI Yeast Anticancer Drug Screen. Data for the sgs1 mgt1 strain (AID 161);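 also: 0% = growth of cultures given vehicle only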; settings: S. cerevisiae sgs1 mgt1 strain, at 50.0 µM, stronger effect = higher value
Outline: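 Percent growth inhibition was derived by comparing compound-exposed mutant yeast with vehicle-exposed cultures. The strain carries alterations in DNA damage repair.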

Q: For `CCOC(=O)CCC(NC(=O)c1ccc(Nc2nc3ccccc3nc2-c2cccs2)cc1)C(=O)OCC` (stereo not given), which growth inhibition is on record?
A: 20.1% (inactive)

Q: With `O=C(O)CC(NC(=O)c1cnc2ccccc2n1)C(=O)O` (stereo not given) as the compound, how does the growth inhibition read?
A: 4.3% (inactive)

Q: For `C[C@]12CCC(=O)C=C1CC[C@@H]1C2CC[C@]2(C)Nc3[nH]ncc3CC12` (stereo not given in full), which growth inhibition is on record?
A: 37.4% (inactive)

Q: For `CC1OC(OC2C(Oc3cc(O)c4c(=O)cc(-c5ccc(O)cc5)oc4c3)OC(CO)C(O)C2O)C(O)C(O)C1O` (stereo not given), which growth inhibition is on record?
A: -14.2% (inactive)

Q: For `CC1(C)Cc2ccccc2C(C)(Cl)C(=O)N1` (stereo not given), which growth inhibition is on record?
A: 6.4% (inactive)

Q: With `CC(C)CCCC(C)C1CCC2C3CCC4CC(=O)/C(=C\O)CC4(C)C3CCC12C` (stereo not given) as the compound, how does the growth inhibition read?
A: 79.4% (active)

Q: For `O=C(c1ccc(Cl)cc1)C1C(c2ccccc2)C1[N+](=O)[O-]` (stereo not given), which growth inhibition is on record?
A: -3.2% (inactive)

Q: With `CCOP(C)(=O)/C(Cc1ccc(OC)c(OC)c1)=N\O` (stereo not given) as the compound, how does the growth inhibition read?
A: -14.8% (inactive)

Q: With `NNC(=O)c1c(-c2cccnc2)cnc2ccccc12` as the compound, how does the growth inhibition read?
A: -29.3% (inactive)

Q: Which growth inhibition does the source give for `O=C(Nc1nc(=S)[nH][nH]1)C(=O)C1C(=O)Nc2ccccc2S1=O` (stereo not given) here?
A: -4.2% (inactive)

Q: Which growth inhibition does the source give for `CCCCCCC#CC(=O)OCCCC` here?
A: 6.05% (inactive)

Q: Which growth inhibition does the source give for `Cc1ccc(C(=O)OCc2ccccc2CN2CCCCC2)cc1` here?
A: -22.6% (inactive)

Q: Which growth inhibition does the source give for `Cc1cc(S(=O)(=O)NC(=NCC(=O)NN)NN)c(S)cc1Cl` here?
A: -16.6% (inactive)

Q: For `Cc1nc2[nH]cc(-c3ccccc3)c2c(=N)n1-c1ccc(F)cc1`, which growth inhibition is on record?
A: -11.2% (inactive)

Q: Which growth inhibition does the source give for `COc1cc(=O)cc2n(-c3cc(OC)c(O)c(OC)c3)c3ccccc3nc1-2` here?
A: 5.95% (inactive)

Q: Which growth inhibition does the source give for `[Cl][Sm]([Cl])[Cl]` here?
A: 8.65% (inactive)

Q: For `CCOC(=O)CNC(=O)CCC(=O)OC`, which growth inhibition is on record?
A: 17.4% (inactive)

Q: For `O=C(O)c1ccc2c(c1)Cc1ccccc1-2`, which growth inhibition is on record?
A: 51.3% (inactive)

Q: Which growth inhibition does the source give for `Nc1ncc2c(ncn2CC(O)CO)n1` (stereo not given) here?
A: -1.55% (inactive)

Q: With `N#Cc1c(Br)n(C2OC(CO)C(O)C2O)c2ncncc12` (stereo not given) as the compound, how does the growth inhibition read?
A: 1.55% (inactive)

Q: Which growth inhibition does the source give for `Oc1cccc(C(c2ccccc2)c2ccccc2)c1` here?
A: -5.5% (inactive)

Q: With `CC(C)=CC1C(C(=O)O)C1(C)C` (stereo not given) as the compound, how does the growth inhibition read?
A: 3.35% (inactive)

Q: For `Oc1ccc2c(c1)c1ccccc1c1ncccc21`, which growth inhibition is on record?
A: 43.6% (inactive)

Q: Which growth inhibition does the source give for `CC(C)(SC(=N)N)B(O)O` here?
A: -6.55% (inactive)

Q: Which growth inhibition does the source give for `O=C(Nc1cccc(Cl)c1)c1cc2cc(N=Nc3ccc(Br)cc3)ccc2oc1=O` here?
A: 27% (inactive)

Q: With `CCCC(CCC)(CCC)CCN(C)C` as the compound, how does the growth inhibition read?
A: -14.9% (inactive)

Q: Which growth inhibition does the source give for `Cn1nc2ccccc2cc1=O` here?
A: -2.1% (inactive)

Q: Which growth inhibition does the source give for `COc1nc(NC2OC(CO)C(O)C(O)C2O)c(C(C)=O)c(=O)n1C` (stereo not given) here?
A: 24.1% (inactive)

Q: For `CC(=O)CC(=O)N1CCC(C)CC1`, which growth inhibition is on record?
A: -16.4% (inactive)

Q: For `COc1cc2cnc3c4ccccc4ccc3c2cc1OC`, which growth inhibition is on record?
A: -1.7% (inactive)

Q: Which growth inhibition does the source give for `NCCSCCC(=O)O` here?
A: -36.9% (inactive)

Q: Which growth inhibition does the source give for `COc1ccc(C2CC(c3c(C)nn(-c4ccccc4)c3-c3ccc(C)cc3O)=NN2c2ccccc2)cc1` (stereo not given) here?
A: -11.1% (inactive)

Q: For `CCc1cn(C2CC(CO)C(CO)S2)c(=O)[nH]c1=O` (stereo not given), which growth inhibition is on record?
A: 7.85% (inactive)

Q: For `CSc1ccc(NC(=O)Nc2ccc(Nc3ccccc3)cc2)cc1`, which growth inhibition is on record?
A: 15.1% (inactive)

Q: With `COc1cc(NC(C)CCCN)c2nccc(C)c2c1` (stereo not given) as the compound, how does the growth inhibition read?
A: -27.1% (inactive)

Q: With `C/C=C/C(=O)OCCCCCCCCCCCCCCCCCC` as the compound, how does the growth inhibition read?
A: 11.7% (inactive)

Q: With `O=C1OCC(c2ccccc2)(c2ccccc2)C(=O)N1O` as the compound, how does the growth inhibition read?
A: 3.95% (inactive)

Q: With `Oc1cccnc1CN1CCOCC1` as the compound, how does the growth inhibition read?
A: -12.6% (inactive)

Q: With `Cc1ccc(N)cc1S(=O)(=O)O` as the compound, how does the growth inhibition read?
A: -9.45% (inactive)

Q: Which growth inhibition does the source give for `O=[N+]([O-])c1ccc2c(c1)Cc1cc([N+](=O)[O-])ccc1-2` here?
A: -25.4% (inactive)

assay: NCI Yeast Anticancer Drug Screen. Data for the cln2 rad14 strain (AID 165);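 also: 0% = growth equal to vehicle treated cultures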; settings: S. cerevisiae cln2 rad14 strain, at 50.0 µM, stronger effect = higher value
Outline: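 Relative to vehicle controls, growth inhibition of compound-treated cln2 rad14 yeast was recorded.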

Q: For `CCOC(=O)CCC(NC(=O)c1ccc(Nc2nc3ccccc3nc2-c2cccs2)cc1)C(=O)OCC` (stereo not given), which growth inhibition is on record?
A: 14.8% (inactive)

Q: Which growth inhibition does the source give for `O=C(O)CC(NC(=O)c1cnc2ccccc2n1)C(=O)O` (stereo not given) here?
A: -17.1% (inactive)

Q: Which growth inhibition does the source give for `C[C@]12CCC(=O)C=C1CC[C@@H]1C2CC[C@]2(C)Nc3[nH]ncc3CC12` (stereo not given in full) here?
A: 33.6% (inactive)

Q: Which growth inhibition does the source give for `CC1OC(OC2C(Oc3cc(O)c4c(=O)cc(-c5ccc(O)cc5)oc4c3)OC(CO)C(O)C2O)C(O)C(O)C1O` (stereo not given) here?
A: -19.9% (inactive)

Q: For `CC1(C)Cc2ccccc2C(C)(Cl)C(=O)N1` (stereo not given), which growth inhibition is on record?
A: 17.9% (inactive)

Q: With `CC(C)CCCC(C)C1CCC2C3CCC4CC(=O)/C(=C\O)CC4(C)C3CCC12C` (stereo not given) as the compound, how does the growth inhibition read?
A: 38.6% (inactive)

Q: With `O=C(c1ccc(Cl)cc1)C1C(c2ccccc2)C1[N+](=O)[O-]` (stereo not given) as the compound, how does the growth inhibition read?
A: -28.9% (inactive)

Q: Which growth inhibition does the source give for `CCOP(C)(=O)/C(Cc1ccc(OC)c(OC)c1)=N\O` (stereo not given) here?
A: 10.4% (inactive)

Q: With `NNC(=O)c1c(-c2cccnc2)cnc2ccccc12` as the compound, how does the growth inhibition read?
A: -6.8% (inactive)

Q: For `O=C(Nc1nc(=S)[nH][nH]1)C(=O)C1C(=O)Nc2ccccc2S1=O` (stereo not given), which growth inhibition is on record?
A: 4% (inactive)

Q: Which growth inhibition does the source give for `CCCCCCC#CC(=O)OCCCC` here?
A: -20% (inactive)

Q: Which growth inhibition does the source give for `Cc1ccc(C(=O)OCc2ccccc2CN2CCCCC2)cc1` here?
A: -19.7% (inactive)

Q: With `Cc1cc(S(=O)(=O)NC(=NCC(=O)NN)NN)c(S)cc1Cl` as the compound, how does the growth inhibition read?
A: -6.95% (inactive)

Q: Which growth inhibition does the source give for `Cc1nc2[nH]cc(-c3ccccc3)c2c(=N)n1-c1ccc(F)cc1` here?
A: -23.1% (inactive)

Q: For `COc1cc(=O)cc2n(-c3cc(OC)c(O)c(OC)c3)c3ccccc3nc1-2`, which growth inhibition is on record?
A: 6% (inactive)

Q: For `[Cl][Sm]([Cl])[Cl]`, which growth inhibition is on record?
A: 8.6% (inactive)

Q: For `CCOC(=O)CNC(=O)CCC(=O)OC`, which growth inhibition is on record?
A: -10.6% (inactive)

Q: With `O=C(O)c1ccc2c(c1)Cc1ccccc1-2` as the compound, how does the growth inhibition read?
A: 45.1% (inactive)

Q: With `Nc1ncc2c(ncn2CC(O)CO)n1` (stereo not given) as the compound, how does the growth inhibition read?
A: 4.65% (inactive)

Q: Which growth inhibition does the source give for `N#Cc1c(Br)n(C2OC(CO)C(O)C2O)c2ncncc12` (stereo not given) here?
A: -0.05% (inactive)

Q: For `Oc1cccc(C(c2ccccc2)c2ccccc2)c1`, which growth inhibition is on record?
A: -11.1% (inactive)

Q: Which growth inhibition does the source give for `CC(C)=CC1C(C(=O)O)C1(C)C` (stereo not given) here?
A: -2.95% (inactive)

Q: Which growth inhibition does the source give for `Oc1ccc2c(c1)c1ccccc1c1ncccc21` here?
A: 3.7% (inactive)

Q: With `CC(C)(SC(=N)N)B(O)O` as the compound, how does the growth inhibition read?
A: 9.35% (inactive)

Q: With `O=C(Nc1cccc(Cl)c1)c1cc2cc(N=Nc3ccc(Br)cc3)ccc2oc1=O` as the compound, how does the growth inhibition read?
A: 29.1% (inactive)

Q: With `CCCC(CCC)(CCC)CCN(C)C` as the compound, how does the growth inhibition read?
A: -23.9% (inactive)

Q: With `Cn1nc2ccccc2cc1=O` as the compound, how does the growth inhibition read?
A: 14.2% (inactive)

Q: With `COc1nc(NC2OC(CO)C(O)C(O)C2O)c(C(C)=O)c(=O)n1C` (stereo not given) as the compound, how does the growth inhibition read?
A: 15.2% (inactive)

Q: For `CC(=O)CC(=O)N1CCC(C)CC1`, which growth inhibition is on record?
A: 27.6% (inactive)

Q: With `COc1cc2cnc3c4ccccc4ccc3c2cc1OC` as the compound, how does the growth inhibition read?
A: 4.2% (inactive)

Q: Which growth inhibition does the source give for `NCCSCCC(=O)O` here?
A: 7.3% (inactive)

Q: For `COc1ccc(C2CC(c3c(C)nn(-c4ccccc4)c3-c3ccc(C)cc3O)=NN2c2ccccc2)cc1` (stereo not given), which growth inhibition is on record?
A: -2% (inactive)

Q: With `CCc1cn(C2CC(CO)C(CO)S2)c(=O)[nH]c1=O` (stereo not given) as the compound, how does the growth inhibition read?
A: -6.4% (inactive)

Q: For `CSc1ccc(NC(=O)Nc2ccc(Nc3ccccc3)cc2)cc1`, which growth inhibition is on record?
A: -11.9% (inactive)

Q: With `COc1cc(NC(C)CCCN)c2nccc(C)c2c1` (stereo not given) as the compound, how does the growth inhibition read?
A: -8.15% (inactive)

Q: Which growth inhibition does the source give for `C/C=C/C(=O)OCCCCCCCCCCCCCCCCCC` here?
A: 8% (inactive)

Q: With `O=C1OCC(c2ccccc2)(c2ccccc2)C(=O)N1O` as the compound, how does the growth inhibition read?
A: 13.2% (inactive)

Q: With `Oc1cccnc1CN1CCOCC1` as the compound, how does the growth inhibition read?
A: 8.8% (inactive)

Q: Which growth inhibition does the source give for `Cc1ccc(N)cc1S(=O)(=O)O` here?
A: -14.8% (inactive)

Q: For `O=[N+]([O-])c1ccc2c(c1)Cc1cc([N+](=O)[O-])ccc1-2`, which growth inhibition is on record?
A: -181% (inactive)
